# Source: PubChem BioAssay AID624261 (National Center for Advancing Translational Sciences (NCATS), 2012)
# The list shows a part of the results. The source made the active and inactive calls. Calls come from the whole dose curve.
# Biological target: Glutaminase kidney isoform, mitochondrial (Homo sapiens) (UniProt O94925)
# Experiment: qHTS for Inhibitors of Glutaminase (GLS): Hit Confirmation
# Conditions: biochemical glutaminase enzyme inhibition assay
# Source text: Glutaminase (GLS) catalyzes the hydrolysis of glutamine into glutamate and ammonia. It plays a critical role in glutaminolysis, which is an important energy source for proliferating cells. It was shown that c-Myc, an oncogenic transcription factor known to regulate microRNAs and to stimulate cell proliferation, increases glutamine metabolism by stimulating the expression of GLS via direct suppression of miR23a and miR23b.
# GLS is also thought to play a pathogenic role on HAD using a human HIV-1 infected macrophage system. […] GLS inhibition limits glutamate release and provides neuroprotection against HIV-1 infected macrophages.
# The overall goal of this project is to identify small molecule inhibitors of GLS through quantitative high throughput screening (qHTS) of the MLSMR. A validated potent and selective inhibitor can be used as a tool molecule to further study the pharmacology of its target as well as explore its potential therapeutic application in cancer and inflammatory neurological disorders, such as HIV1-associated dementia (HAD) and multiple sclerosis. This is the hit confirmation in the primary assay data. […]
# Three 3 uL of hKGA is dispensed into black well 1536-well plates in 45 mM KH2PO4 (pH 8.2), 0.02% Tween-20. […] Plate is centrifuged for 25 sec before an initial fluorescence read is obtained on the ViewLux, after 30 min of RT incubation, the final read is taken on the ViewLux.
# Sequence of Glutaminase kidney isoform, mitochondrial (Homo sapiens) (O94925 whole entry, looked up, canonical isoform): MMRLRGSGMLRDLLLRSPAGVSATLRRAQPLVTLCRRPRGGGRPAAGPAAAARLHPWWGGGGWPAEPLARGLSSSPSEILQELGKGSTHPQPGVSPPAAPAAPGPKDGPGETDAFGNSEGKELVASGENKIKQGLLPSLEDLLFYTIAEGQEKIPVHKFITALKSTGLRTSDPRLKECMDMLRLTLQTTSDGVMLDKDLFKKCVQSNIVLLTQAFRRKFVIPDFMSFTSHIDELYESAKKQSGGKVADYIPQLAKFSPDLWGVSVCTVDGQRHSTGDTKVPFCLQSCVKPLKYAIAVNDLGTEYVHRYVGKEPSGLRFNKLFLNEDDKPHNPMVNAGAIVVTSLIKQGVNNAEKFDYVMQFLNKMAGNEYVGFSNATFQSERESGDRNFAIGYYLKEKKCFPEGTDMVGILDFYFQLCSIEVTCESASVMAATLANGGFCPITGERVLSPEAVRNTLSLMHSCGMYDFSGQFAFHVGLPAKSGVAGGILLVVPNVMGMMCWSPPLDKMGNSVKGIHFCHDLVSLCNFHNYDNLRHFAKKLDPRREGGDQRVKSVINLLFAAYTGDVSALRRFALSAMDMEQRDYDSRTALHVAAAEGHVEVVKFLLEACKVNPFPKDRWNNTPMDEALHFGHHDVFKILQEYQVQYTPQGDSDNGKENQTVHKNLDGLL
row,Compound,Potency
1,COc1cc(OC)c(S(=O)(=O)Nc2ccccc2C(=O)O)cc1S(=O)(=O)Nc1ccccc1C(=O)O,5.8 µM (active)
